Experimental data reported in PubChem BioAssay (NCI).
About 83,000 compounds went through this panel and 20% of them were active in at least one assay; those are over-represented in the sample as a whole.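 Compound tested at a single concentration for 48 hours in 96-well plates; a percent growth value below 10 was scored as active.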 Values without a mark were called inactive.

Test system: MDA-MB-468 breast
Experiment: NCI-60 one-dose screen, 48 h (100 = growth as untreated, 0 = no growth, -100 = all killed)
Details: 10 µM unless noted

Structure (SMILES) | growth [%]
CC/C(=C(/c1ccc(Cl)cc1)c1ccc(OCCN2CCCC2)cc1)c1ccccc1 | 46.9
COc1cc(/C=C2\C(=O)N(CCCOc3cc(O)c4c(=O)cc(-c5ccccc5)oc4c3)c3ccccc32)cc(OC)c1O | 89.4
O=S(=O)(c1ccccc1)n1ccc(-c2ccc3c(c2)CCO3)n1 | 42.4
CN(Cc1ccccc1)c1nc(Cl)c(C2CC(c3ccc4c(c3)OCO4)=NN2c2cc(Cl)cc(Cl)c2)s1 (centres undefined) | 103
